# PubChem BioAssay (NCATS)
# Where “and” joins values, the source holds several entries; their conditions need not be identical. Equal values may be shown once. Records with an inconclusive call do not appear. Calls of active or inactive are those of the source. Unless noted, the call rests on the fitted dose curve.
# How the values were obtained:
# [1] = target: Glucocorticoid receptor (Homo sapiens) (UniProt P04150); test: qHTS assay for small molecule agonists of glucocorticoid receptor signaling (AID 588532; active means well fitted curve in the direction sought with a large enough effect in the signal ratio, with a control signal flat; the % refers to the signal ratio;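 further: 100% = dexamethasone at 0.1 µM and 0% = DMSO only wells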); conditions: HeLa MMTV-bla, beta-lactamase ratio, agonist, 18 h; activation: stronger effect = higher value, percent of dexamethasone control, DMSO zero
# Chain of Glucocorticoid receptor (Homo sapiens) (P04150 whole entry, looked up): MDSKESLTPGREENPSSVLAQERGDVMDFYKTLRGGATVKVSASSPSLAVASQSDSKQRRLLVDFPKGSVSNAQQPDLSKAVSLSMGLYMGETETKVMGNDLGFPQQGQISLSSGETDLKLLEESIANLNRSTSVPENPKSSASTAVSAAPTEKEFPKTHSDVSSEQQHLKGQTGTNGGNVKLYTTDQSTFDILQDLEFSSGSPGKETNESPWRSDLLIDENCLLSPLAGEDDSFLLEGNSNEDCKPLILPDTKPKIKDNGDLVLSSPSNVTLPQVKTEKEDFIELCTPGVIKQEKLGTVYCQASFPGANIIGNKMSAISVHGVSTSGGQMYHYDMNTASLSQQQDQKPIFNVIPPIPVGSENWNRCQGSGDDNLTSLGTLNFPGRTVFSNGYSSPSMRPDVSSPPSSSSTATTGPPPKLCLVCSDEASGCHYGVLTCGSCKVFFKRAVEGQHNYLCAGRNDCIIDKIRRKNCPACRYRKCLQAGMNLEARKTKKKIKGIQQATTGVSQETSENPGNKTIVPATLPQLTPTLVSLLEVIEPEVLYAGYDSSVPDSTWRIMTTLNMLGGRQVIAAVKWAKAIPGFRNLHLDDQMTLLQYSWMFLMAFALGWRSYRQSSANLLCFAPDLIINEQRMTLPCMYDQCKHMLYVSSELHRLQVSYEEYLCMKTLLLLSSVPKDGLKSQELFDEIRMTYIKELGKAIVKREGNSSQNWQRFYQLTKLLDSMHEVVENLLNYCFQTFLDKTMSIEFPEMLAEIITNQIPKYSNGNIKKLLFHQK
# Method in brief: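 Cells were plated and rested 3-5 h at 37 C, compounds were added in titration and incubated 18 h, then CCF4 substrate was loaded for 2 h at RT before reading blue/green fluorescence. EC50 came from Hill-equation fitting.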
# [2] = target: Glucocorticoid receptor (Homo sapiens) (UniProt P04150); test: qHTS assay for small molecule antagonists of glucocorticoid receptor signaling (AID 588533; active means well fitted inhibition curve with a large enough effect in the signal ratio, with a control signal flat, not every such curve was filed as active; the % refers to the signal ratio; further: on the % scale 0 is the no-effect control and ±100 the full control effect)
# Method in brief: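 Antagonist-mode qHTS: compound titrations added to GRE-bla HeLa cells, then dexamethasone 2 nM final; 18 h, 37 C. CCF4 FRET fluorescence normalized to dexamethasone and DMSO; IC50 from Hill fit.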
# [3] = target: Peroxisome proliferator-activated receptor delta (Homo sapiens) (UniProt Q03181); test: qHTS assay for small molecule agonists of peroxisome proliferator-activated receptor delta signaling (AID 588534);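 further: 0% = DMSO basal wells and 100% = positive control agonist at 10 µM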
# Chain of Peroxisome proliferator-activated receptor delta (Homo sapiens) (Q03181 whole entry, looked up): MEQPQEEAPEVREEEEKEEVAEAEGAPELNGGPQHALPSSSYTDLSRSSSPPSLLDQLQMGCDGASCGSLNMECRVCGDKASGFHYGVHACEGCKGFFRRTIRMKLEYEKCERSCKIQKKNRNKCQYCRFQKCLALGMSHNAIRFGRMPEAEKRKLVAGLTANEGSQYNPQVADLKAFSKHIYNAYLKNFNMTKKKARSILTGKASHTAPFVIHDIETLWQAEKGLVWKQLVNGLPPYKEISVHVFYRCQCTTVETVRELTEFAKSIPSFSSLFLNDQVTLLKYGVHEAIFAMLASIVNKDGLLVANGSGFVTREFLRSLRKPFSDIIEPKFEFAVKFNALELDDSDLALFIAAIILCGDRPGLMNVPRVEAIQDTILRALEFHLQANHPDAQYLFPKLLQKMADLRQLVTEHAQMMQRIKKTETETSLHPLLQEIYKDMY
# Method in brief: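 Agonist-mode qHTS; reporter cells, 5 hrs 37 C pre-incubation; compound titration, 18 hrs 37 C; CCF4 dye, 2 hrs RT; fluorescence read. EC50/efficacy via Hill fit.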
# [4] = qHTS assay for small molecule antagonists of peroxisome proliferator-activated receptor delta signaling (AID 588535; active means well fitted inhibition curve with a large enough effect in the signal ratio, with a control signal flat, not every such curve was filed as active; the % refers to the signal ratio;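 on max response: cells co-treated with a PPAR-delta agonist as stimulator during compound exposure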); conditions: HEK293T PPARd-UAS-bla, beta-lactamase FRET ratio, 18 h; 460 nm channel
# Method in brief: (§1)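 Fluorescence from CCF4-loaded GeneBLAzer PPAR-delta-UAS-bla HEK293T cells (2 hrs RT loading) quantified reporter inhibition after an 18 hr, 37 C compound exposure across a titration.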
# [5] = target: Peroxisome proliferator-activated receptor delta (Homo sapiens) (UniProt Q03181); test: as above
# Method in brief: as §1
# [6] = target: Peroxisome proliferator-activated receptor gamma (Homo sapiens) (UniProt P37231); test: qHTS assay for small molecule agonists of peroxisome proliferator-activated receptor gamma signaling (AID 588536; active means well fitted curve in the direction sought with a large enough effect in the signal ratio, with a control signal flat, not every such curve was filed as active; the % refers to the signal ratio;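 further: 0% = DMSO basal wells and 100% = rosiglitazone at 2 µM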)
# Chain of Peroxisome proliferator-activated receptor gamma (Homo sapiens) (P37231 whole entry, looked up): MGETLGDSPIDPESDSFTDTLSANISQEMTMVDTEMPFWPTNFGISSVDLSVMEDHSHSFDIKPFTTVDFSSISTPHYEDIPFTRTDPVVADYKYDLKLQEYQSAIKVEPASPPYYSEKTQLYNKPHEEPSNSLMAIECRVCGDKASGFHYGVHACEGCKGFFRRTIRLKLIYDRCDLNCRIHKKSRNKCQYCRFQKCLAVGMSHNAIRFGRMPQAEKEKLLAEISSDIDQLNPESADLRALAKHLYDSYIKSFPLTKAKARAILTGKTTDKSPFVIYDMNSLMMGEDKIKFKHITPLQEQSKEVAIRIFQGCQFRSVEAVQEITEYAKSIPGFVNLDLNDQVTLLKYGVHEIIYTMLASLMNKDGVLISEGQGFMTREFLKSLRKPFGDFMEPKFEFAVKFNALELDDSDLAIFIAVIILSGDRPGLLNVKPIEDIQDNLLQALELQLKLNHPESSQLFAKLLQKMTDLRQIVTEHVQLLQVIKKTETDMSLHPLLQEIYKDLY
# Method in brief: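 Compound treatment: 16 h, 37 C, HEK293 GeneBLAzer cells. Detection: CCF4, 2 h RT. Values: Hill-fit EC50, efficacy as % of 2 uM rosiglitazone.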
# [7] = target: Peroxisome proliferator-activated receptor gamma (Homo sapiens) (UniProt P37231); test: qHTS assay for small molecule antagonists of peroxisome proliferator-activated receptor gamma signaling (AID 588537; active means well fitted inhibition curve with a large enough effect in the signal ratio, with a control signal flat, not every such curve was filed as active; the % refers to the signal ratio;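 further: reporter cells co-stimulated with 50 nM rosiglitazone agonist during compound treatment; % of control where 0% means no effect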)
# Method in brief: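 Fluorescence at 460 and 530 nm (405 nm excitation) reported beta-lactamase cleavage of CCF4 after 2 h room-temperature loading. HEK293 reporter cells in 1% charcoal/dextran-treated FBS had received compound and rosiglitazone for 16 h.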
# [8] = target: Vitamin D3 receptor (Homo sapiens) (UniProt P11473); test: qHTS assay for small molecule antagonists of vitamin D receptor signaling (AID 588541);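 further: receptor activated by calcitriol during compound treatment; series mostly up to about 77 µM; on the % scale 0 is the no-effect control and ±100 the full control effect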
# Chain of Vitamin D3 receptor (Homo sapiens) (P11473 whole entry, looked up): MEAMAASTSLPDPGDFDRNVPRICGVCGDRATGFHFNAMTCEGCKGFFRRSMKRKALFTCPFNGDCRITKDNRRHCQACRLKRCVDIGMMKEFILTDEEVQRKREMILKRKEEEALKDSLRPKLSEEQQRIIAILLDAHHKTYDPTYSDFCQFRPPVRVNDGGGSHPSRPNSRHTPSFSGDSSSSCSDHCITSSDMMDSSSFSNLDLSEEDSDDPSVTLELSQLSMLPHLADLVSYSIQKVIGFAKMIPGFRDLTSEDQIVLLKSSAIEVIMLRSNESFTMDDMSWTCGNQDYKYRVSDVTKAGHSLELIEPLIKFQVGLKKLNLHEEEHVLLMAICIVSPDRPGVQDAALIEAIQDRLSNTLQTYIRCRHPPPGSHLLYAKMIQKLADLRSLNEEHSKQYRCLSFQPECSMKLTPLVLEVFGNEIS
# Method in brief: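 VDR-UAS-bla HEK293T cells in 2% charcoal-stripped FBS were stimulated with 1-alpha,25-dihydroxyvitamin D3 (3 nM final) plus compound for 16 h at 37 C. The beta-lactamase CCF4 readout was normalized to 50 nM agonist and DMSO, and Hill fits gave IC50.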
# [9] = target: Vitamin D3 receptor (Homo sapiens) (UniProt P11473); test: qHTS assay for small molecule agonists of vitamin D receptor signaling (AID 588543);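 further: 0% = DMSO basal and 100% = reference agonist control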
# Method in brief: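 Reporter cells (HEK293T, VDR-UAS-bla) were seeded in medium with 2% charcoal-stripped serum and incubated 5 h, then compounds in concentration series were added for 16 h at 37 °C. Stimulation was scaled between DMSO basal and 50 nM 1α,25-dihydroxyvitamin D3.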
# [10] = target: Thyroid hormone receptor beta (Homo sapiens) (UniProt P10828); test: qHTS assay for small molecule agonists of thyroid hormone receptor beta signaling (AID 588545)
# Chain of Thyroid hormone receptor beta (Homo sapiens) (P10828 whole entry, looked up): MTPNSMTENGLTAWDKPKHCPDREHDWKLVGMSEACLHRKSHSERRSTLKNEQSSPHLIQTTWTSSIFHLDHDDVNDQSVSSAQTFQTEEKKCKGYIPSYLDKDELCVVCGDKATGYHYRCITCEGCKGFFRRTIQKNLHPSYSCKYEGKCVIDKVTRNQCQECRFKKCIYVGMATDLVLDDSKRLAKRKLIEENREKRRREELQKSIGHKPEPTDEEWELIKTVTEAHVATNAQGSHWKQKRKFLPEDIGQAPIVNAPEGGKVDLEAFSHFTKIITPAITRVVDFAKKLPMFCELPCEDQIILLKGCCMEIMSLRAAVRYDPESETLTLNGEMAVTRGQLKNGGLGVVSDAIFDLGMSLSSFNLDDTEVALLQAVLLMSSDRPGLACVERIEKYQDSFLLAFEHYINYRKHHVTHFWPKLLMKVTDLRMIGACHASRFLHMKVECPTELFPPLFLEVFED
# Method in brief: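 HEK 293 TR-UAS-bla; agonist mode; 18 hrs, 37 C; CCF4, ex 405/em 460 and 530 nm; norm. T3 10 nM = 100%, DMSO = 0%; Hill fit → EC50, efficacy.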
# [11] = qHTS assay for small molecule antagonists of retinoid X receptor alpha signaling (AID 588546; active means well fitted inhibition curve with a large enough effect in the signal ratio, with a control signal flat, not every such curve was filed as active; the % refers to the signal ratio;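 further: cells stimulated with 9-cis-retinoic acid as agonist; on the % scale 0 is the no-effect control and ±100 the full control effect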); conditions: HEK293T RXRa-UAS-bla, beta-lactamase ratio, antagonist mode; measured here: W530 green channel, cytotoxicity proxy
# Method in brief: (§2)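 Beta-lactamase reporter inhibition, read as CCF4 fluorescence ratio (ex 405, em 460/530 nm) after 2 h at RT. HEK293T UAS-bla cells, 2500/well, were stimulated with 9-cis-RA at 500 or 100 nM final alongside test compound for 18 h at 37 C.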
# [12] = target: Retinoic acid receptor RXR-alpha (Homo sapiens) (UniProt P19793); test: as above; conditions: HEK293T RXRa-UAS-bla, beta-lactamase ratio, antagonist mode
# Chain of Retinoic acid receptor RXR-alpha (Homo sapiens) (P19793 whole entry, looked up): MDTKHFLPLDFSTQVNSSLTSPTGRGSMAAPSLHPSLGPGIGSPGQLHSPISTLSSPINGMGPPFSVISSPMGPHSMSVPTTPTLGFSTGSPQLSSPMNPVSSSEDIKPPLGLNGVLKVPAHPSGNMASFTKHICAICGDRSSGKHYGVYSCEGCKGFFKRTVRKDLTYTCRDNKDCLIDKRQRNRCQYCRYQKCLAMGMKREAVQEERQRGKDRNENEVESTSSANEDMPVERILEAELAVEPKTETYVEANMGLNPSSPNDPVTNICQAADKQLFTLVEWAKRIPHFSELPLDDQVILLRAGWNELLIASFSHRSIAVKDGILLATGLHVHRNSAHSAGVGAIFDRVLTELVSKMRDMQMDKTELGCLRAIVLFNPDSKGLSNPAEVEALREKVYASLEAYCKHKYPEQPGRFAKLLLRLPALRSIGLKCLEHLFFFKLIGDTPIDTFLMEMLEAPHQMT
# Method in brief: as §2
# [13] = target: Thyroid hormone receptor beta (Homo sapiens) (UniProt P10828); test: qHTS assay for small molecule antagonists of thyroid hormone receptor beta signaling (AID 588547; active means well fitted inhibition curve with a large enough effect in the signal ratio, with a control signal flat, not every such curve was filed as active; the % refers to the signal ratio;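 further: cells stimulated with 0.4 nM T3 agonist during compound exposure; series mostly up to about 77 µM; on the % scale 0 is the no-effect control and ±100 the full control effect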); conditions: TR-UAS-bla HEK293, beta-lactamase ratio, antagonist mode, 18 h
# Method in brief: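 TR-UAS-bla GripTite HEK293 cells in 2% charcoal/dextran FBS medium; compounds 0.59 nM to 92 uM with T3 at 0.4nM final, 18 h at 37 C. Beta-lactamase read by CCF4 fluorescence (460/530 nm); Hill fits gave IC50 and efficacy.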
# [14] = qHTS assay for small molecule agonists of the antioxidant response element (ARE) signaling pathway (AID 651741; active means well fitted activation curve with a large enough effect in the signal ratio; the % refers to the signal ratio; further: potency means the concentration at half of the fitted maximal effect)
# Method in brief: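 Stably integrated ARE-beta-lactamase reporter HepG2 cells; 16 h compound incubation, 37 C; LiveBLAzer FRET substrate 2 h at room temperature; fluorescence intensity.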
# [15] = qHTS assay for small molecule activators of the p53 signaling pathway (AID 651743; active means well fitted activation curve with a large enough effect in the signal ratio, not every such curve was filed as active; the % refers to the signal ratio; further: series mostly up to about 92 µM; % of control where 0% means no effect); conditions: HCT-116 p53RE-bla, beta-lactamase FRET ratio, 16 h; activation: stronger effect = higher value
# Method in brief: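 Following 16 hours of compound exposure at 37 C, HCT-116 cells bearing the p53RE-bla reporter were loaded with LiveBLAzer B/G FRET substrate for 2 hours at room temperature and fluorescence intensity was recorded.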
# [16] = qHTS assay for small molecule activators of the nuclear factor-kappa B (NF-kB) signaling pathway (AID 651749; active means well fitted activation curve with a large enough effect in the signal ratio; the % refers to the signal ratio; further: series mostly up to about 77 µM; % of control where 0% means no effect); conditions: NF-kB-bla ME-180 cells, beta-lactamase FRET ratio, 16 h; activation: stronger effect = higher value
# Method in brief: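 In this qHTS format, compounds acting as activators increase NF-kB-driven beta-lactamase in ME-180 cells, measured as disrupted FRET after 16 hr exposure at 37C and 5% CO2.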
# [17] = qHTS assay for environmental chemicals that activate the Aryl hydrocarbon Receptor (AhR) signaling pathway (AID 651777; active means well fitted curve in the direction sought with a large enough effect; an effect the other way counts as inactive or inconclusive; further: % of control where 0% means no effect; nearly all actives have a fitted effect of over 15% in size); conditions: 1A2-DRE human hepatoma cells, luciferase, 24 h; activation: stronger effect = higher value
# Method in brief: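 Human hepatoma 1A2-DRE cells, stably carrying a dioxin response element and CYP1A2 promoter driving luciferase, were exposed to compounds for 24 hr at 37 C and 5% CO2. Luciferase signal was then read after 30 min One-Glo at room temperature.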
# [18] = target: Peroxisome proliferator-activated receptor alpha (Homo sapiens) (UniProt Q07869); test: qHTS assay for small molecule agonists of the peroxisome proliferator-activated receptor alpha (PPARalpha) signaling pathway (AID 651778; active means well fitted curve in the direction sought with a large enough effect; an effect the other way counts as inactive or inconclusive; further: % of control where 0% means no effect); conditions: PathHunter PPARalpha complementation, chemiluminescence, 6 h; max response: stronger effect = higher value
# Chain of Peroxisome proliferator-activated receptor alpha (Homo sapiens) (Q07869 whole entry, looked up, the tested form may be a part): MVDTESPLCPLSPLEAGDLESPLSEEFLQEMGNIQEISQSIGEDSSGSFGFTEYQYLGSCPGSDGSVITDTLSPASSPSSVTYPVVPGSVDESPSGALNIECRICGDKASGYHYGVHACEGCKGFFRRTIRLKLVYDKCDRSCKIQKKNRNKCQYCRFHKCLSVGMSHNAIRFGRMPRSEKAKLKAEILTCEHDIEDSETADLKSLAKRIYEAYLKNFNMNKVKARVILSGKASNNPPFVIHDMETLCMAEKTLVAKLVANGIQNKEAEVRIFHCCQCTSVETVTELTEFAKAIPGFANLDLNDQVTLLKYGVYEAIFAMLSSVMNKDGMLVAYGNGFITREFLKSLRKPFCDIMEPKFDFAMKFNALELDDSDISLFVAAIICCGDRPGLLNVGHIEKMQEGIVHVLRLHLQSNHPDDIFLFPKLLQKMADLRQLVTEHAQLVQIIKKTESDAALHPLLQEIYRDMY
# Method in brief: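 Enzyme-fragment complementation assay in which ligand-bound PPARalpha translocates and forms an active enzyme that generates chemiluminescence. Cells were plated overnight, exposed to compound for 6 hr at 37 C, and then given detection reagent for 60 min at room temperature.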
# [19] = qHTS assay for small molecule agonists of the antioxidant response element (ARE) signaling pathway measured by Nrf2-dependant transcriptional activity - cell viability counter screen (AID 720653; active means well fitted curve in the direction sought with a large enough effect in the repeat runs; an effect the other way counts as inactive or inconclusive; further: on the % scale 0 is the no-effect control and ±100 the full control effect); conditions: ARE-bla HepG2 viability, CellTiter-Glo ATP luminescence, 16 h; max response: stronger effect = lower value
# Method in brief: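 ARE-bla HepG2 cells treated with compounds for 16 h at 37C; this counter screen measures viability as intracellular ATP by CellTiter-Glo luminescence after 30 min at room temperature.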
# [20] = qHTS assay for cell viability of HEK293 cells (AID 743288; active means well fitted curve in the direction sought with a large enough effect; an effect the other way counts as inactive or inconclusive; further: on the % scale 0 is the no-effect control and ±100 the full control effect; nearly all actives have a fitted effect of over 50% in size); conditions: ATP luminescence (CellTiter-Glo), 18 h; max response: stronger effect = lower value
# Method in brief: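 Viable-cell counts were inferred from luciferase-based ATP content in HEK293 cells seeded at 2,000/well, pre-incubated ≥5 h, then dosed with DMSO-solubilised compounds for 18 h at 37 C.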
# [21] = qHTS assay for cell viability of the p53RE-bla HCT-116 cell line (AID 743292; active means well fitted curve in the direction sought with a large enough effect; an effect the other way counts as inactive or inconclusive; further: on the % scale 0 is the no-effect control and ±100 the full control effect; nearly all actives have a fitted effect of over 55% in size)
# Method in brief: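 CellSensor p53RE-bla HCT-116 cells, 4,000/well, preincubated 5 h at 37 C, then exposed to compounds in DMSO for 16 h at 37 C. Viability read as CellTiter-Glo luminescence (intracellular ATP) after 30 min at room temperature.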
# [22] = target: Nuclear receptor subfamily 1 group I member 2 (Rattus norvegicus) (UniProt Q9R1A7); test: qHTS assay for small molecule activators of the rat pregnane X receptor (rPXR) signaling pathway (AID 651751; call rule not given here; further: 0% is about no effect); conditions: rPXR reporter cells, luciferase (One-Glo), 24 h
# Chain of Nuclear receptor subfamily 1 group I member 2 (Rattus norvegicus) (Q9R1A7 whole entry, looked up): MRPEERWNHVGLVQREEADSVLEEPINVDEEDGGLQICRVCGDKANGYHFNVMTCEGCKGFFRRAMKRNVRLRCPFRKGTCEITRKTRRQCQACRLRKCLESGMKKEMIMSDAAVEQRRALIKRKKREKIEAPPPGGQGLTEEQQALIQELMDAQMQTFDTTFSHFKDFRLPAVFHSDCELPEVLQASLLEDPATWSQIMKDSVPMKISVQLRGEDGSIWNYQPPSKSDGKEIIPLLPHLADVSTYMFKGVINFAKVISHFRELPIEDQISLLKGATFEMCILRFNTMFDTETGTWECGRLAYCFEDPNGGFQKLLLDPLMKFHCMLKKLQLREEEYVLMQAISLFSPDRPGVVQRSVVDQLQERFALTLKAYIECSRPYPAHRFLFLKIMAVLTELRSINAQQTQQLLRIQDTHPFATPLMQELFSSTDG
# [23] = target: Bile acid receptor (Homo sapiens) (UniProt Q96RI1); test: qHTS assay for small molecule agonists of farnesoid X receptor signaling (AID 588527); conditions: HEK293T FXR-UAS-bla, beta-lactamase ratio, 16 h; activation: stronger effect = higher value;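 further: series mostly up to about 77 µM; 0% = vehicle basal and 100% = reference agonist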
# Chain of Bile acid receptor (Homo sapiens) (Q96RI1 whole entry, looked up): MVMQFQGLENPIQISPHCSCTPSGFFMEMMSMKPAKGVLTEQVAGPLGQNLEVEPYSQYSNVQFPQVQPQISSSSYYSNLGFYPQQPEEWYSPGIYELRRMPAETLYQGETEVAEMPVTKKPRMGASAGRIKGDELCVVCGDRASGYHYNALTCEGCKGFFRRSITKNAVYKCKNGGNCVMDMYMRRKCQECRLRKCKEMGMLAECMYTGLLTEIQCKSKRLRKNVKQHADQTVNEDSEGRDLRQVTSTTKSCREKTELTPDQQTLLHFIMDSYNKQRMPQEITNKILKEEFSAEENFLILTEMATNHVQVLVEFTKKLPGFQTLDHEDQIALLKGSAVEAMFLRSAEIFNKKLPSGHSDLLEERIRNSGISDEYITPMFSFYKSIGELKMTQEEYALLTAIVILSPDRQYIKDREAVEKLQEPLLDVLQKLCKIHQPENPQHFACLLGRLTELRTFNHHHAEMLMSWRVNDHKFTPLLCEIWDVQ
# Method in brief: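 FXR-UAS-bla HEK293T, 10% dialyzed FBS; cpds up to 92 uM titration, 16 h 37 C; CCF4 dye 2 h RT; fluorescence. Normalized to chenodeoxycholic acid 100 uM (100%) and DMSO (0%); Hill fit gives EC50, efficacy.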
# [24] = target: Luciferin 4-monooxygenase (Photinus pyralis) (UniProt P08659); test: Biochemical firefly luciferase enzyme assay for NPC (AID 624030; active means well fitted curve in the direction sought with a large enough effect; an effect the other way counts as inactive or inconclusive;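 further: purified P. pyralis luciferase at 10 nM with luciferin and ATP substrate; series mostly up to about 59 µM; 0% = DMSO and -100% = full luciferase inhibition by PTC124 control; nearly all actives have a fitted effect of over 70% in size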)
# Method in brief: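 Purified P. pyralis luciferase at 10 nM in 50 mM Tris Acetate (final), luminescence read within 5 minutes of enzyme addition to compounds. Activity normalised to PTC124 versus DMSO; concentration-response curves classed by r2, magnitude and activity.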
# [25] = qHTS assay for small molecule agonists of retinoid X receptor alpha signaling (AID 588544); conditions: HEK293T RXRa-UAS-bla, beta-lactamase reporter, 18 h; 530 nm emission;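 on activation: 0% = DMSO basal wells and 100% = reference agonist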
# [26] = target: Retinoic acid receptor RXR-alpha (Homo sapiens) (UniProt P19793); test: as above
# [27] = target: Cytochrome P450 3A4 (Homo sapiens) (UniProt P08684); test: qHTS Assay for Activators of Cytochrome P450 3A4 (AID 885; active means well fitted curve in the direction sought with a large enough effect; an effect the other way counts as inactive or inconclusive; further: nearly all actives have a fitted effect of over 65% in size)
# Chain of Cytochrome P450 3A4 (Homo sapiens) (P08684 whole entry, looked up): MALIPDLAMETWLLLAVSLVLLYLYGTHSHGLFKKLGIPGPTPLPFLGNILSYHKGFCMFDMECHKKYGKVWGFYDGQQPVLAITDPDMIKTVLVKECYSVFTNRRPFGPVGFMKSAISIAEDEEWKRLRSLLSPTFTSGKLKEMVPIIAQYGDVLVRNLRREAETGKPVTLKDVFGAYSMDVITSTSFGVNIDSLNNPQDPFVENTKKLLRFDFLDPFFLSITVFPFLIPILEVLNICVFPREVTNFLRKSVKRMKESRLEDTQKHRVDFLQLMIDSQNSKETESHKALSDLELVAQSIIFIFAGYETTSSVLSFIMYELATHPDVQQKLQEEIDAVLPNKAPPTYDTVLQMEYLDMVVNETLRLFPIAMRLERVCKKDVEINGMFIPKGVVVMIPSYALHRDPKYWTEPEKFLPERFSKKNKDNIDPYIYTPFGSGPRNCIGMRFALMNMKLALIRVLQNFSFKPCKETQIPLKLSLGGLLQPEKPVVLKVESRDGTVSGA
# Method in brief: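 CYP3A4 activity: Luciferin-PPXE O-dealkylation, 25uM substrate, 200mM KPO4, RT throughout. Read-out is luciferase luminescence; higher values reflect activation.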
# [28] = target: Voltage-gated inwardly rectifying potassium channel KCNH2 (Homo sapiens) (UniProt Q12809); test: qHTS Assay for Small Molecule Inhibitors of the Human hERG Channel Activity (AID 588834; active means well fitted curve in the direction sought with a large enough effect; an effect the other way counts as inactive or inconclusive;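 further: top concentration of the series differs between compounds; on the % scale 0 is the no-effect control and ±100 the full control effect; lower thallium flux fluorescence means stronger hERG block; nearly all actives have a fitted effect of over 50% in size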)
# Method in brief: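 Step 1: BacMam hERG transduction of U2OS, 4 hrs RT. Step 2: overnight 37 °C, plate 2000 cells/well, 4 hr. Step 3: FluxOR load, compound 10 min, stimulate, read fluorescence.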
# [29] = qHTS assay for small molecule agonists of the antioxidant response element (ARE) signaling pathway measured by Nrf2-dependant transcriptional activity (AID 720636; active means well fitted curve in the direction sought with a large enough effect in the repeat runs; an effect the other way counts as inactive or inconclusive; further: % of control where 0% means no effect)
# Method in brief: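 ARE-luc HepG2 cells carrying an Nrf2-responsive luciferase reporter were plated in medium with 1% dialyzed FBS, left 6 hr at 37 C to attach, then exposed to compound for 16 hr. Luciferase luminescence was read after ONE-Glo addition.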
structure (smiles),measurement,setting,value
O=[N+]([O-])c1ccc(Oc2ccc(Cl)cc2Cl)cc1,activation,[1],-3.5% (inactive)
same,Potency,[2],inactive
same,outcome,[3],inactive
same,max response,[4],-2.51%
same,Potency,[5],inactive
same,Potency,[6],inactive
same,Potency,[7],inactive
same,Potency,[8],inactive
same,outcome,[9],inactive
same,Potency,[10],inactive
same,max response,[11],-7.09%
same,max response,[12],5.62% (inactive)
same,activity change % (negative = inhibition),[13],-8.47% (inactive)
same,Potency,[14],48.6 µM (active)
same,activation,[15],-0.909% (inactive)
same,activation,[16],-1.65% (inactive)
same,activation,[17],0.167% (inactive)
same,max response,[18],5% (inactive)
same,max response,[19],-3.33% (inactive)
same,max response,[20],-5.28% (inactive)
same,Potency,[21],inactive
same,max response,[22],6.97% (inactive)
NCCCCCCCCCCCC(=O)O,activation,[23],0.942% (inactive)
same,outcome,[3],inactive
ClC(Cl)Cl,activation,[23],0.676% (inactive)
same,outcome,[3],inactive
same,Potency,[24],inactive
COc1ccccc1[N+](=O)[O-],activation,[23],-1.25% (inactive) and -5.38% (inactive)
same,max response,[25],2.69%
same,Potency,[26],inactive
Cc1ccc2ccc3cccc4ccc1c2c34,Potency,[27],inactive
same,activation,[23],-4.07% (inactive)
same,outcome,[3],inactive
same,Potency,[28],inactive
Nc1ccc(N)c2c1C(=O)c1c(N)ccc(N)c1C2=O,activation,[23],-0.332% (inactive)
same,outcome,[3],inactive
CCOP(=O)(OCC)Oc1ccc([N+](=O)[O-])cc1,activation,[23],2.69% (inactive)
same,outcome,[3],inactive
same,max response,[4],-45.6%
same,Potency,[5],inactive
same,outcome,[9],inactive
same,max response,[25],-4.35%
same,Potency,[26],inactive
same,Potency,[10],inactive
same,activity change % (negative = inhibition),[13],-16.8% (inactive)
same,activation,[16],0.546% (inactive)
same,activation,[17],0.386% (inactive)
same,max response,[18],-2.58% (inactive)
same,Potency,[29],inactive
same,max response,[19],-9.88% (inactive)
same,max response,[20],-2.61% (inactive)
same,Potency,[21],inactive
same,max response,[22],3.26% (inactive)
